Sfp PPTase inh – qHTS Assay for Inhibitors of Bacillus subtilis Sfp phosphopantetheinyl transferase (PPTase); 4'-phosphopantetheinyl transferase ffp (Bacillus subtilis), Q9F4F7; Biochemical Sfp PPTase activity, qHTS; Potency, µM, for inactives: largest response in the series, negative = inhibition, usual class: inhibitors; actives 3.5% (n = 310,000); AID 1490, 2009;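 note: the enzyme is Sfp with the accession as filed and its product quenches rhodamine fluorescence; 0% = enzyme reaction without inhibitor and -100% = no enzyme wells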
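Buffer: 50 mM Hepes-Na pH 7.6, 10 mM MgCl2, 0.01% Nonidet P-40, 0.01% BSA. Enzyme 15 nM, pre-exposed to compound 15 min; substrates then added and fluorescence change tracked over 30 min.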
HP1b binding inh – HTS for Inhibitors of HP1-beta Chromodomain Interactions with Methylated Histone Tails; AlphaScreen HP1-beta / biotin-H3K9me3 peptide binding; actives 0.56% (n = 390,000); Chromobox protein homolog 1 (Homo sapiens), P83916; Potency, µM (top dose mostly 114 µM), for inactives: at the top dose activity change, negative = inhibition, actives largely listed as inhibitors; note: nearly all actives have a fitted effect of over 70% in size
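AlphaScreen: HP1-beta (50 nM) preformed 30 min with biotin-H3(1-18)K9me3 peptide (50 nM) in PBS pH 7.4, 0.01% Tween-20. Compound added for 30 min at RT, then streptavidin donor/nickel chelate acceptor beads (10 ug/mL) for 30 min.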
JMJD2A Tudor inh – qHTS Assay for Inhibitors of JMJD2A-Tudor Domain | AlphaScreen JMJD2A-Tudor / H3K4me3 peptide binding | actives 4.4% (n = 390,000) | Potency, µM (series often up to 114 µM), inactives show at the top dose activity change, negative = inhibition, actives largely listed as inhibitors; note: % is set by controls: 0 for no effect and ±100 for the full control effect; nearly all actives have a fitted effect of over 50% in size
Target sequence (O75164 whole entry, looked up, the tested form may be a part): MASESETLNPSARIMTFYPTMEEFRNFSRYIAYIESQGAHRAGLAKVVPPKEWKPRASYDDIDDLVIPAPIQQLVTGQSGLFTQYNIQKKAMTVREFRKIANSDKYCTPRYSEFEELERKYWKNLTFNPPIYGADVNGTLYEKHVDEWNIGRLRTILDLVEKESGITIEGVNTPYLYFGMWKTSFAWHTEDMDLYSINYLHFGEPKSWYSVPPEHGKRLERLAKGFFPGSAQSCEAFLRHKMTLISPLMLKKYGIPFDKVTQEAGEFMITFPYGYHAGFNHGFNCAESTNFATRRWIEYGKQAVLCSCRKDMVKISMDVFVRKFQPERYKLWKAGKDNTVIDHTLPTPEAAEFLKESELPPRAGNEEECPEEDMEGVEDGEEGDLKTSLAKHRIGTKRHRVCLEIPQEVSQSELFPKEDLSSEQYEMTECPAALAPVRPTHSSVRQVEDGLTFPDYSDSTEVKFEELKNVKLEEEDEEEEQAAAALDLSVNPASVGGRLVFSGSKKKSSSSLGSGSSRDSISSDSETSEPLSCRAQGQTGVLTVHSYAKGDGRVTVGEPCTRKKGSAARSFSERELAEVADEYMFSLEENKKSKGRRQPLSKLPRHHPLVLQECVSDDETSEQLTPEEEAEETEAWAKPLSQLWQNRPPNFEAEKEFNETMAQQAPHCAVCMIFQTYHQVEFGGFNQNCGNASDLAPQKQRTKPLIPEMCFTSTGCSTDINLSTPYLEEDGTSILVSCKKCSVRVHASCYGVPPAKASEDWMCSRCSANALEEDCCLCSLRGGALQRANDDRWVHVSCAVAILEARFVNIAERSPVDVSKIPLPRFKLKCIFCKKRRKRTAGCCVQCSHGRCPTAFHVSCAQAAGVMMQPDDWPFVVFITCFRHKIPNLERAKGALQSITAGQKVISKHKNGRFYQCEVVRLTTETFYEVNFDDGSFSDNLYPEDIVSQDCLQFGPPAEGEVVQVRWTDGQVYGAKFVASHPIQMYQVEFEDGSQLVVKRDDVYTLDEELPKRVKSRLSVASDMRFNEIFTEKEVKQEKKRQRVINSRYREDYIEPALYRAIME
L3MBTL1 block – qHTS Assay for the Inhibitors of L3MBTL1 | AID 485360, 2010 | AlphaScreen L3MBTL1–H3K9me1 peptide binding | Lethal(3)malignant brain tumor-like protein 1 (Homo sapiens), Q9Y468 | actives 0.66% (n = 230,000) | Potency, µM (top dose mostly 57.1 µM), without a hit: at the highest dose activity, negative = inhibition, hits mostly inhibitors; note: % is set by controls: 0 for no effect and ±100 for the full control effect; nearly all actives have a fitted effect of over 60% in size
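Read-out is AlphaScreen signal from streptavidin donor and nickel chelate acceptor beads (10 ug/mL final each) bridging L3MBTL1 (50 nM) and biotinylated K9-monomethylated H3(1-15) peptide (75 nM), after 30 min compound exposure at room temperature.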
G9a block – qHTS Assay for Inhibitors of Histone Lysine Methyltransferase G9a. actives 8.8% (n = 350,000). AID 504332, 2011. Histone-lysine N-methyltransferase EHMT2 (Homo sapiens), Q96KQ7. Potency, µM (highest dose often 102 µM), for the others: at the highest dose activity, negative = inhibition, hits mostly inhibitors. G9a H3K9 monomethylation, AlphaScreen, 2 h; note: % is set by controls: 0 for no effect and ±100 for the full control effect; nearly all actives have a fitted effect of over 75% in size
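Methyltransferase reactions run at room temperature for 2 h (20 nM enzyme, 500 nM biotin-H3K9 peptide, 20 uM SAM) after a 15 min compound preincubation; product detected by AlphaScreen beads and anti-H3K9me1 antibody.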
BAZ2B inh – qHTS Assay for Inhibitors of BAZ2B; Bromodomain adjacent to zinc finger domain protein 2B (Homo sapiens), Q9UIF8; AlphaScreen BAZ2B-H3K14Ac peptide displacement; Potency, µM (series often up to 114 µM), inactives show at the top dose activity change, negative = inhibition, most hits filed as inhibitors; actives 4.4% (n = 360,000); AID 504333, 2011; note: % is set by controls: 0 for no effect and ±100 for the full control effect; nearly all actives have a fitted effect of over 60% in size
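BAZ2B 50 nM plus b-H3(5-23)K14Ac 50 nM, PBS pH 7.4/0.01% Tween-20, 30 min RT; compound added (max 110 uM), 30 min RT; streptavidin donor/Ni-chelate acceptor beads 10 ug/mL final, 20 min dark; AlphaScreen read.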
Numbers without * were called inactive; ? = inconclusive; . = no result shown; [ ] = remark or other dose. Shown are actives, neighbours in structure and some others; about 12% of the full set was active somewhere. Calls come from the whole dose curve; as a rule, active = well fitted curve in the direction sought with a large enough effect; inconclusive = small, poorly fitted or top-dose-only effect, or another doubt; inactive = no such curve, though single readings can be large; an effect the other way counts as inactive or inconclusive. Potency is the fitted concentration of half-maximal effect.

SMILES | Sfp PPTase inh | HP1b binding inh | JMJD2A Tudor inh | L3MBTL1 block | G9a block | BAZ2B inh
COC(=O)[C@H](Cc1ccccc1)NC(=O)O[C@@H]1C(=O)c2ccc(OC)cc2O[C@H]1c1cccc(C(F)(F)F)c1 | -7% | . | . | . | . | .
Cc1c(N=c2scc(-c3ccccc3)n2CCO)c(=O)n(-c2ccccc2)n1C | 12% | 27% | -22% | -5% | ? | -12%
NC(=O)N/N=C/c1coc2ccc(O)cc2c1=O | -14% | 52% | -15% | 46% | . | -16%
COCCn1c(SCC(=O)c2ccc(Cl)cc2)nnc1C(C)C | 79µM* | -11% | 50µM* | -2% | 11µM* | 0%
C#CCOCCOCCOCCNc1nc(N2CCN(C(=O)[C@H](Cc3ccc(O)cc3)n3cc([C@@H](N)CC(C)C)nn3)CC2)nc(N2CCN(C(=O)[C@H](Cc3ccc(O)cc3)n3cc([C@@H](N)CC(C)C)nn3)CC2)n1 | -17% | . | . | -15% | -102%[59 µM] | 50µM*
COc1ccc(C2C(C(=O)OCC(=O)N3CCCCC3)CCC(=O)N2c2ccc(OC)cc2)cc1 (stereo unspecified) | 6% | 18% | 2% | -2% | 45µM* | -11%
Cc1ccc(-c2c[n+](CC(=O)c3ccc(Br)cc3)c3n2CCCCC3)cc1 | ? | 22% | -30% | . | 45µM* | ?
COc1ccccc1N1CCN(C(=O)c2cnc(N3CCCCC3)c3ccccc23)CC1 | . | 8%[57 µM] | -20% | . | 6%[59 µM] | -12%
O=C(NCc1ccccc1CN1CCCCC1)c1ccccc1N1CCCC1=O | . | 27% | ? | 0% | -11%[2.33 µM] | -3%
NC(=S)n1[nH]c(-c2ccc([N+](=O)[O-])cc2)c(N=Nc2cccc(Cl)c2)c1=O | -13% | -18% | 40µM* | -17% | 35µM* | ?
CCOc1ccc(-n2c(C)cc(/C=N/NC(=O)C(N)=O)c2C)cc1 | -12% | -4% | -35% | -1%[11.4 µM] | ? | ?
CN(C)CCCNC(=O)CC(c1ccc(F)cc1)c1ccco1 (stereo unspecified) | 8% | 2% | -19% | -2% | 27% | 12%
COc1ccccc1C(=O)NCC(=O)NC(C)c1ccc(-n2ccnc2)cc1 (stereo unspecified) | 3% | 10% | -20% | . | 10µM* | -2%
COc1ccc(OC)c(CNC(=O)c2ccccc2NC(=O)c2nsc3ccccc23)c1 | . | 4%[57 µM] | -10% | . | -8%[59 µM] | -7%
CC(Oc1cccc(Cl)c1)C(=O)Nc1ccccc1N1CCCC1 (stereo unspecified) | . | -4% | ? | -4% | 50µM* | -7%
Cc1nc(=O)c(-c2ccccc2)c(C)n1-c1ccc(C(=O)O)cc1 | 4% | 22% | -27% | 5% | ? | -7%
Cc1ccc(N=Nc2c(O)c3ccccc3[nH]c2=O)c(S(=O)(=O)N(C)C)c1 | -7% | . | . | 19% | . | -16%
CC(=O)c1ccc(NC(=O)c2ccc(CN3C(=O)CCn4nc(C)cc43)cc2)cc1 | . | 13% | -16% | . | -26%[59 µM] | -15%
Cn1c(CNC(=O)CSc2n[nH]c(-c3ccccc3)n2)nc2ccccc21 | . | 17%[57 µM] | -15% | . | -8%[59 µM] | 2%
COc1ccc(N2CC(C)Cn3c2nc2c3c(=O)n(Cc3ccc(C)cc3)c(=O)n2C)c(OC)c1 (stereo unspecified) | -14% | -21% | ? | . | 35µM* | .
CCCC1(C)C(C#N)(C#N)C1(C#N)C#N | . | . | . | . | 8.9µM* | .
COC(=O)[C@@]1(Cc2ccc(F)cc2)[C@H]2c3cc(C(=O)N4CCCC4)n(CCc4c[nH]c5ccc(OC)cc45)c3C[C@H]2CN1C(=O)c1ccccc1 | 15% | . | . | -6% | 40µM* | ?
CC1(C)Cc2c(sc3ncn4c(=S)[nH]nc4c23)CO1 | 45µM* | ? | ? | . | 3.2µM* | 8%
Cc1ccc(C(=O)CCC(=O)OCC(=O)Nc2nnc(-c3ccccc3)o2)cc1 | . | 8% | -26% | 8% | -1% | ?
CC(NC(=O)c1ccco1)C(c1cccs1)N1CCN(c2ccccc2)CC1 (stereo unspecified) | 3% | 12% | ? | -2% | ? | ?
NS(=O)(=O)c1ccc(CCNC(=O)C2CCN(C(=O)Nc3ccccc3)CC2)cc1 | . | 52% | -8% | -2% | . | .

Source: PubChem BioAssay
